Source: PubChem BioAssay (EPA / NIEHS)
Results filed as inconclusive are left out. Some compounds were tested as several samples or in several runs, with calls that do not always agree. The source made the active and inactive calls. The calls were made as follows: active = hit-call score of the fitted dose curve at least 0.9, where 1 is the maximum; inconclusive = response in the unintended direction; inactive = score below 0.9.

The compounds below were run against bovine Estrogen Receptor (ER), ESR1 (gene 407238) (UniProt P49884) (assay: NVS_NR_bER: NovaScreen (NVS) Nuclear Receptor Binding Assay for bovine Estrogen Receptor (ER) (AID 2283345);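 also: actives lower the bound radioligand count which means they displace the ER ligand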).
Procedure: NVS_NR_bER is a biochemical, single-readout assay that uses extracted gene-proteins from Bovine uterine membranes in a tissue-based cell-free assay. Measurements were taken 18 hours after chemical dosing in a 96-well plate.NVS_NR_bER is one of one assay component(s) measured or calculated from the NVS_NR_bER assay. It is designed to make measurements of radioligand binding, a form of binding reporter, as detected with scintillation counting signals by Lysate-based radiodetection technology.Data from the assay component NVS_NR_bER was analyzed into 1 assay endpoint. This assay endpoint, NVS_NR_bER, was analyzed in the positive analysis fitting direction relative to DMSO as the negative control and baseline of activity. Using a type of binding reporter, loss-of-signal activity can be used to understand changes in the binding as they relate to the gene ESR1. Furthermore, this assay endpoint can be referred to as a primary readout, because the performed assay has only produced 1 assay endpoint. To generalize the intended target to other relatable targets, this assay endpoint is annotated to the nuclear receptor intended target family, where the subfamily is steroidal.
Binding assays used specific radioligands (tritiated, iodinated) with non-radioactive competitive displacement ligands in agonist or antagonist protocols (as indicated) and various reference compounds and inhibitors to titrate specific binding to receptors and transporters. Most enzyme assays (CYPs, kinases, phosphatases, proteases, HDACs) used recombinant protein and specific substrates (fluorescence mostly, some colorimetric and radioactive) and inhibitors, followed by a biochemical separation of substrate and product. All assays for the biochemical HTS were initially run in duplicate at a single concentration (10 uM for CYP450 assays and 25 uM for all others). […] Each assay was run with positive and negative controls, and concurrent controls on every plate. The follow-up (secondary) screen tested active chemical-pairs in concentration series, as well as a few additional assays not tested in the primary screen, some selected negative inactives, and several cases re-run in the concentration series for confirmatory purposes.

Sequence of bovine Estrogen Receptor (ER), ESR1 (gene 407238) (P49884 whole entry, looked up): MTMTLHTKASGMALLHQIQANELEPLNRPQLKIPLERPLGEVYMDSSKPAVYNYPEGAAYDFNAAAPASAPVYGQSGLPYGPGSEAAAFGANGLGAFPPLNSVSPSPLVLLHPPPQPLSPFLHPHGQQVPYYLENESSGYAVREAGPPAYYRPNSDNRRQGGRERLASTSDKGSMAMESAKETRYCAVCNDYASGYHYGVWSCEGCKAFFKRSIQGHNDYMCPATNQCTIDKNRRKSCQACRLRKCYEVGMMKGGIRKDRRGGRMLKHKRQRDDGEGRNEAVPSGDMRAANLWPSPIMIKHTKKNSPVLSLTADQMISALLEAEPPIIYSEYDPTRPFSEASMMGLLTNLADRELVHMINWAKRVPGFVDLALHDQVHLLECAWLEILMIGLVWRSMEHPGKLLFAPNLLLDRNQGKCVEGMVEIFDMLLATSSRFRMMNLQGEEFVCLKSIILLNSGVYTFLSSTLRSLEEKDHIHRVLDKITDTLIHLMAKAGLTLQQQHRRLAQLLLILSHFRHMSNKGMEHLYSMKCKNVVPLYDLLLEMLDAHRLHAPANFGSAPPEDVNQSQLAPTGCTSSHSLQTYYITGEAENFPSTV

outcome, inactive:
Cc1cc2c(cc1C(F)(F)F)N(C(=O)Nc1ccc(Oc3cccnc3C)nc1)CC2
CN(C)c1ccc(C(=C2C=CC(=[N+](C)C)C=C2)c2ccc(N(C)C)cc2)cc1
CCN(Cc1cccnc1)C(=O)c1cccc(Cl)c1[C@]1(C)C(=O)N(Cc2ccc(OC)cc2OC)c2ccc(Cl)cc21
Clc1ccccc1C(c1ccccc1)(c1ccccc1)n1ccnc1
CC(C)(C)c1cc(/C=C2\SC(N)=NC2=O)cc(C(C)(C)C)c1O
COc1cc(C(=O)NC2CCN(C)CC2)ccc1Nc1ncc2c(n1)N(C1CCCC1)CC(F)(F)C(=O)N2C
CC(C)(c1cc(Br)c(O)c(Br)c1)c1cc(Br)c(O)c(Br)c1
CCCCCc1ccc(N)cc1
C[C@]12CC[C@@H]3c4ccc(O)cc4CC[C@H]3[C@@H]1CCC2=O
Cc1c2ccccc2c(C)c2c1ccc1ccccc12
CCCOC(=O)c1cc(O)c(O)c(O)c1
CC[C@H](NC(=O)c1cc(F)ccc1NS(=O)(=O)c1cccc2cccnc12)c1ccccc1
CCCCCCCCN(C)CCCCCCCC
OC12N=C(c3ccccc3)SC1Cc1cc(Cl)ccc12 (stereo not given)
c1ccc(C[n+]2cccc3ccccc32)cc1
O=CCCCC=O
O=C(Nc1ccc(Cl)cc1)Nc1ccc(Cl)c(Cl)c1
CCCCCCCCCCCO

AC50, active:
CN1C(=O)N(c2ccccc2Br)Cc2cnc(Nc3ccc4c(c3)OCC(CO)O4)nc21 (stereo not given) 0.447 µM
CCCCCCCCOC(=O)c1cc(O)c(O)c(O)c1 36.7 µM
